Screening results from PubChem.
TTR transcr act: increases transthyretin transcription | activation, % at 16.7 µM | hit rate 1.3% among 92,000 | SH-SY5Y TTR promoter Gaussia luciferase, luminescence; 100% = recombinant luciferase protein wells;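 active = activation above the mean of all tested compounds plus 3 SD, cut at about 9.5% in these data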;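 note: cells exposed to compounds for one day before reading; 0% = median of all test compound wells on the plate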
TTR inh HuH7: HuH7 TTR transcription inhibition, counter-screen; shares compounds with TTR transcr act; HuH7 TTR promoter-Gaussia luciferase reporter, luminescence; inhibition, % at 16.7 µM; hit rate 4% among 1,100; AID 1117279;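 active = average inhibition above the solvent-only control wells' mean plus 3 SD, cut at about 15% in these data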;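 note: 0% = cells with DMSO only and 100% = cells with inhibitor control FD; inhibitors lower well luminescence so higher value means more inhibition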
TTR up confirm: confirmation of human transthyretin transcription activators; shares compounds with TTR transcr act; SHSY5Y TTR promoter Gaussia luciferase, luminescence; 100% = purified Lucia enzyme wells, no cells; activation, % at 16.7 µM; 1,100 tested, under 10 active; AID 1117280;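 active = mean activation above a set limit taken from the earlier primary screen, cut at about 11% in these data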;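 note: 0% = DMSO-treated cells and 100% = recombinant Lucia luciferase without cells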
* hit, by the source's call. Only a selection was taken, and hits are over-represented in it overall.

SMILES	TTR transcr act	others
COc1ccccc1C(=O)NC(=O)CSc1cccc[n+]1[O-]	-1
C[C@@H]1CN([C@@H](C)CO)C(=O)CCCn2nncc2CO[C@@H]1CN(C)C(=O)Nc1ccc(N2CCN(C)CC2)cc1	1
CC1(c2ccccc2)NC(=O)N(CC(=O)N(c2ccccc2)C2CCS(=O)(=O)C2)C1=O (stereo not given)	14*	TTR inh HuH7=-17;TTR up confirm=2
O=c1cc(-c2ccc(OCc3ccccc3)cc2)oc2cc(OCc3ccccc3)cc(OCc3ccccc3)c12	1
COc1ccccc1N1CCN(S(=O)(=O)CCNC(=O)C2CCCC2)CC1	-1
O=C(c1ccccc1)c1cccs1	1
Cn1c(C(=O)NC2CC2)cc(=O)n(C)c1=O	5
C=CCC[C@@H](Cc1ccc(F)cc1)C(=O)OC[C@@H]1CCCN1C(=O)[C@H](CC=C)CC(=O)N[C@H](CO)Cc1ccccc1	17*	TTR inh HuH7=0;TTR up confirm=-2
O=C(c1cc2nc(-c3ccccc3)cc(C(F)(F)F)n2n1)N1CCCC1	-1
Brc1ccc(N2O[C@H]3C=C[C@@H]2C3)nc1	0
COC(=O)C[C@H]1CC[C@@H](NC(=O)C2CC2)[C@@H](CO)O1	2
Cc1cc(N2CCN(C)CC2)nc2ccc(NC(=S)N3CCCCCC3)cc12	9.7*	TTR inh HuH7=-25;TTR up confirm=0
Cc1ccnn1CC(=O)N/N=C/c1cccs1	-1
CN(C)C(=O)c1ccc(OCC(F)(F)F)nc1	13*	TTR inh HuH7=-9;TTR up confirm=-1
Cn1c(SCC(=O)N2CCCCCC2)nnc1-c1ccco1	2
O=C(Nc1ccc(S(=O)(=O)Nc2nccs2)cc1)c1ccc(N2C(=O)c3ccccc3C2=O)cc1	-1
Cc1ccc(/C=N/NC(=O)c2n[nH]c3c2CCCC3)cc1	-2
CCCCNC(=O)C1(C)CCCCN1C(=O)c1cncc(Br)c1 (stereo not given)	2
C[C@H]1[C@@H](OC(=O)Nc2cccc(Cl)c2)CC[C@@]23CCCN2C(=O)CCC[C@@H]13	0
COc1ccc(CCNC(=O)c2c(N)[nH]c(C(=O)c3ccccc3)c2-c2ccc(N(C)C)cc2)cc1	-2
COCCNC(=O)c1cc(-c2ccccc2)nn1CC1CC(c2cccnc2)=NO1 (stereo not given)	-1
Cc1cccc(OCC(=O)NNC(=O)CCc2ccccc2)c1	0
COc1ccc(C(=O)N/N=C/c2ccc(OC(=O)c3cccc4ccccc34)c([N+](=O)[O-])c2)cc1	-3
COc1ccc(-c2cc(C(F)(F)F)n3nc(C(=O)N4CCOCC4)nc3n2)cc1	3
NC(=S)NN=C1C=CCCC1	-1
SMILES	TTR transcr act	others
CCOCCCNC(=O)Cn1cnc2c(cnn2-c2ccc(F)cc2)c1=O	-1
CCOC(=O)c1cc(NC(=O)N(C)C2CCCCC2)c(C)nc1C	0
Cc1ccc(F)cc1NC(=O)c1cccc2nccnc12	-2
OCC[C@@H]1C[C@H](O)[C@@H](O)[C@@]2(OCc3ccc(CO)cc32)O1	-1
CCN(C[C@H]1N[C@@](Cc2ccccc2)(C(=O)OC)[C@H]2C(=O)N(Cc3ccccc3)C(=O)[C@@H]12)C(C)=O	12*	TTR inh HuH7=-12;TTR up confirm=1
CCOc1ccc(C2=Nn3c(CC)nnc3SC2)cc1	-1
COC(=O)c1sc(S(=O)(=O)NC(Cc2ccccc2)C(=O)O)c(C(=O)OC)c1C (stereo not given)	-1
CCc1nc2ccc(C(=O)NCCN3CCNC3=O)cn2c1N(CC)CCOC	-1
O=C(CSc1ncccn1)N1CCN(Cc2ccccc2)CC1	15*	TTR inh HuH7=7;TTR up confirm=-1
O=[N+]([O-])c1ccc(Cn2ccc3ccc(-c4ccc5ccn(Cc6ccccc6)c5c4)cc32)cc1	2
COc1ccc(C2C(C(=O)O)c3ccccc3C(=O)N2C)cc1Br (stereo not given)	11*	TTR inh HuH7=-5;TTR up confirm=0
CCn1cc(S(=O)(=O)NC2CCCCC2)cn1	2
CCCn1c(=O)c(Cc2ccccc2)c(O)c2ccccc21	11*	TTR inh HuH7=-12;TTR up confirm=-1
CCOC(=O)Cc1csc(NC(=O)CSc2nnc(-c3ccc(NS(=O)(=O)CC)cc3)o2)n1	-3
CCOC(=O)c1ccc(S(=O)(=O)N2CCN(C(=O)c3ccccn3)CC2)cc1	0
C#CCOCCOCCOCCNc1nc(N2CCN(C(=O)[C@H]([C@@H](C)CC)n3cc(CCCCN)nn3)CC2)nc(N2CCN(C(=O)[C@H](Cc3ccc(O)cc3)n3cc(CCO)nn3)CC2)n1	1
Fc1cccc(F)c1Cn1ccc2ccc(-c3ccc4ccn(Cc5c(F)cccc5F)c4c3)cc21	0
COCCn1c(-c2ccccc2Cl)nc2c(c(=O)c3ccccc3n2C)c1=O	-1
Cn1cnnc1SCC(=O)Nc1ccc(F)cc1F	0
